Read-out in experiment [1]: Macrophage colony-stimulating factor (MCSF), CSF1 (gene 1435)
Briefly: BSK_LPS_MCSF: BioMAP Diversity Plus: LPS Assay for Macrophage colony-stimulating factor (MCSF) Biomarker Activity (AID 2283083). The conditions noted are these: primary human HUVEC with PBMC; actives raise or lower the signal. The essentials:
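Bidirectional fitting against DMSO was applied to M-CSF levels read by ELISA at 24 h post-dose. The system pairs human umbilical vein endothelium with peripheral blood mononuclear cells; parallel SRB staining tracked cytotoxicity.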

Read-out in experiment [2]: Tissue Factor, F3 (gene 2152)
The experiment can be described thus: BSK_LPS_TissueFactor: BioMAP Diversity Plus: LPS Assay for Tissue Factor Biomarker Activity (AID 2283084). The conditions noted are these: primary human HUVEC with PBMC; actives raise or lower the signal. The essentials:
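Compound was added to an endothelial cell/PBMC co-culture, and after 24 h tissue factor (CD142) was read by ELISA. Gain or loss of signal was fitted against a DMSO baseline, and parallel SRB staining (560 nm) tracked overt cytotoxicity.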

Read-out in experiment [3]: Tumor necrosis factor (Homo sapiens) (UniProt P01375)
The experiment can be described thus: BSK_LPS_TNFa: BioMAP Diversity Plus: LPS Assay for Tumour Necrosis Factor alpha (TNFa) Biomarker Activity (AID 2283085). The conditions noted are these: primary human HUVEC with PBMC; actives raise or lower the signal. A digest of the protocol:
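Human umbilical vein endothelial cells co-cultured with PBMC and stimulated with LPS. TNFa was measured by ELISA 24 h after chemical dosing, fitted bidirectionally relative to DMSO.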

Read-out in experiment [4]: Vascular cell adhesion molecule 1 (VCAM1), VCAM1 (gene 7412)
The experiment can be described thus: BSK_LPS_VCAM1: BioMAP Diversity Plus: LPS Assay for Vascular cell adhesion molecule 1 (VCAM1) Biomarker Activity (AID 2283086). The conditions noted are these: primary human HUVEC with PBMC; actives raise or lower the signal. The essentials:
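Human umbilical vein endothelial cells co-cultured with PBMC and stimulated with LPS; VCAM-1 measured by ELISA 24 h after dosing. Bidirectional curve fitting against DMSO baseline; cytotoxicity tracked in parallel by SRB total-protein staining.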

Read-out in a further experiment: CD40, CD40 (gene 958)
Briefly: BSK_SAg_CD40: BioMAP Diversity Plus: SAg Assay for CD40 Biomarker Activity (AID 2283088). To be noted: primary human HUVEC with PBMC; actives raise or lower the signal. A digest of the protocol: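 CD40 is measured by fluorescence ELISA in an endothelial/PBMC primary human co-culture at 24 h post-dose. Fitting is bidirectional, DMSO baseline. Parallel SRB staining (560 nm) flags cytotoxicity.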

Read-out in another experiment: CD69, CD69 (gene 969)
Briefly: BSK_SAg_CD69: BioMAP Diversity Plus: SAg Assay for CD69 Biomarker Activity (AID 2283089).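 On AC50: cell surface CD69 protein quantified by ELISA with fluorescence detection.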 The conditions noted are these: primary human HUVEC with PBMC; actives raise or lower the signal. A digest of the protocol: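 Values derive from bidirectional fitting relative to DMSO vehicle. Cells: umbilical vein endothelium plus peripheral blood mononuclear cells, treated 24 h before fluorescent ELISA for CD69.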

Read-out in experiment [5]: Monocyte Chemoattractant Protein-1 (MCP1), CCL2 (gene 6347)
The experiment can be described thus: BSK_SAg_MCP1: BioMAP Diversity Plus: SAg Assay for Monocyte Chemoattractant Protein-1 (MCP1) Biomarker Activity (AID 2283090). To be noted: primary human HUVEC with PBMC; actives raise or lower the signal. A digest of the protocol:
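MCP-1 levels in the endothelial–PBMC SAg co-culture were quantified by ELISA at 24 h post-dosing; both increases and decreases versus DMSO scored. Cytotoxicity monitored by SRB total protein in parallel cultures.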

Read-out in experiment [6]: E-selectin (Homo sapiens) (UniProt P16581)
Briefly: BSK_SAg_Eselectin: BioMAP Diversity Plus: SAg Assay for Eselectin Biomarker Activity (AID 2283091). The conditions noted are these: primary human HUVEC with PBMC; actives raise or lower the signal. A digest of the protocol: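 Cell-surface E-selectin is read by ELISA at 24 h in the SAg co-culture of HUVEC and PBMC. Curves are fitted in both directions relative to DMSO. Parallel SRB total-protein staining tracks overt toxicity.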

The nature of experiment [7]: BSK_SAg_PBMCCytotoxicity: PBMC Cytotoxicity Assessment in the BioMAP Diversity Plus: SAg Assay (AID 2283093).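 Further: PBMC viability measured as Alamar Blue reduction fluorescence at 546/580 nm; fitted both ways against DMSO so a hit may be loss or gain of signal.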 The conditions noted are these: primary human HUVEC with PBMC. The essentials:
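Human umbilical vein endothelial cells co-cultured with PBMC; PBMC (75,000/well) pre-treated with compound 1 h, then activated with SEB and TSST-1 (20 ng/mL final each) for 90 h. Alamar Blue added 6 h, fluorescence 546/580 nm; bidirectional fit versus DMSO.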

Read-out in experiment [8]: Interleukin-8 (IL8), CXCL8 (gene 3576)
Briefly: BSK_SAg_IL8: BioMAP Diversity Plus: SAg Assay for Interleukin-8 (IL8) Biomarker Activity (AID 2283094). The conditions noted are these: primary human HUVEC with PBMC; actives raise or lower the signal. A digest of the protocol: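 Human umbilical vein endothelial cells co-cultured with PBMC, stimulated with superantigen; IL-8 measured by ELISA 24 h after chemical dosing. Bidirectional fitting versus DMSO; SRB staining in parallel cultures tracks cytotoxicity.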

Experiment [9] in a line: BSK_SAg_Proliferation: Cell Proliferation Assessment in the BioMAP Diversity Plus: SAg Assay (AID 2283095). The conditions noted are these: primary human HUVEC with PBMC. A digest of the protocol: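 Human umbilical vein endothelial cells co-cultured with PBMC; sulforhodamine B total-protein staining (0.1% SRB after 10% TCA fixation, absorbance 560 nm) at 96 h in sub-confluent culture. Fitted bidirectionally against DMSO.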

Experiment [10] can be described thus: BSK_SAg_SRB: Viability Assessment in the BioMAP Diversity Plus: SAg Assay (AID 2283096).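 Further: cells read one day after compound addition; hits may be either gain or loss of signal compared with DMSO.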 To be noted: primary human HUVEC with PBMC. The essentials:
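Endothelial/PBMC primary human co-culture; compound 24 h; fix 10% TCA, stain 0.1% SRB, A560; protein content as cytotoxicity proxy; bidirectional curve fit, DMSO = baseline.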

The target in experiment [11] is human CYP1A1, CYP1A1 (gene 1543) (UniProt P04798). The experiment can be described thus: NVS_ADME_hCYP1A1: NovaScreen (NVS) CYP450-related Enzyme Activity (ADME) Assay for human CYP1A1 (AID 2283100; active means hit-call score of the fitted dose curve at least 0.9, where 1 is the maximum). A digest of the protocol:
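Chemicals were first tested in duplicate at 10 uM, and those passing a 30% inhibition threshold were rerun as concentration series topping at 20 uM. Fluorescence read-out of recombinant enzyme turnover after 1 h, relative to acetonitrile.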

Experiment [12] deals with human CYP1A2, CYP1A2 (gene 1544) (UniProt P05177). Briefly: NVS_ADME_hCYP1A2: NovaScreen (NVS) CYP450-related Enzyme Activity (ADME) Assay for human CYP1A2 (AID 2283102; active means hit-call score of the fitted dose curve at least 0.9, where 1 is the maximum;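 further: fluorescence from turnover of a fluorogenic substrate by recombinant insect-cell CYP1A2; potency for inhibition since loss of fluorescence marks reduced CYP1A2 activity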). The essentials: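 Enzyme activity of insect-cell-expressed human CYP1A2 measured by fluorescence 0.5 h after compound addition, relative to acetonitrile. Compounds first tested in duplicate at 10 uM, actives followed up in concentration series.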
Sequence of human CYP1A2, CYP1A2 (gene 1544) (P05177 whole entry, looked up): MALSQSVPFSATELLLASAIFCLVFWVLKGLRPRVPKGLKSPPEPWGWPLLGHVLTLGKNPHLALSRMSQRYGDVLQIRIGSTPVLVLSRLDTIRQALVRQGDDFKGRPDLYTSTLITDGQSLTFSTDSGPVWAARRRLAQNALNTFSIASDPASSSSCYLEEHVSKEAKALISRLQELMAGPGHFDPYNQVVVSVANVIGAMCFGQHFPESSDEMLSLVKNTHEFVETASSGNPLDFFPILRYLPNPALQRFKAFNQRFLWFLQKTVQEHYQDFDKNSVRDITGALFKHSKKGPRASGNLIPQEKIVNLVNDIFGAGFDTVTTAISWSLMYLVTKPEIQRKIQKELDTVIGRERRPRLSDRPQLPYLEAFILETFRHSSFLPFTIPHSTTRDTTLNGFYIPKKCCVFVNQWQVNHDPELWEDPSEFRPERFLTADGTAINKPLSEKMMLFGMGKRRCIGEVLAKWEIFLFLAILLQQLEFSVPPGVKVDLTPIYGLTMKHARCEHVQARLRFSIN

Read-out in the next experiment: CD38, CD38 (gene 952)
Briefly: BSK_SAg_CD38: BioMAP Diversity Plus: SAg Assay for CD38 Biomarker Activity (AID 2283087). The conditions noted are these: primary human HUVEC with PBMC; actives raise or lower the signal. A digest of the protocol: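 Human HUVEC plus PBMC co-culture stimulated with superantigen; CD38 measured by ELISA 24 h after chemical dosing. Fluorescence read-out, bidirectional fit against DMSO; cytotoxicity tracked in parallel by SRB and Alamar Blue.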

Read-out in experiment [13]: Monokine induced gamma interferon (MIG), CXCL9 (gene 4283)
Briefly: BSK_SAg_MIG: BioMAP Diversity Plus: SAg Assay for Monokine induced gamma interferon (MIG) Biomarker Activity (AID 2283092). The conditions noted are these: primary human HUVEC with PBMC; actives raise or lower the signal. A digest of the protocol:
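Values reflect bidirectional fitting of ELISA-measured MIG against DMSO vehicle, taken 24 h after dosing of a co-culture of human umbilical vein endothelial cells and peripheral blood mononuclear cells.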

Experiment [14] has as its target human CYP2D6, CYP2D6 (gene 1565) (UniProt P10635). Briefly: NVS_ADME_hCYP2D6: NovaScreen (NVS) CYP450-related Enzyme Activity (ADME) Assay for human CYP2D6 (AID 2283107; active means hit-call score of the fitted dose curve at least 0.9, where 1 is the maximum). The essentials:
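Fluorescence readout of recombinant CYP2D6 (insect-cell derived) activity after 1 h incubation with test chemical. Acetonitrile served as baseline, loss-of-signal direction. Single-concentration duplicate screening at 10 uM preceded concentration-response retesting.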

Inconclusive results are not listed. Calls of active or inactive are those of the source. How the source made its calls, unless noted: active means hit-call score of the fitted dose curve at least 0.9, where 1 is the maximum; inactive means score below 0.9.

For orientation: AC50 means the concentration giving half of the maximal activity seen.

Sequence of E-selectin (Homo sapiens) (P16581 whole entry, looked up): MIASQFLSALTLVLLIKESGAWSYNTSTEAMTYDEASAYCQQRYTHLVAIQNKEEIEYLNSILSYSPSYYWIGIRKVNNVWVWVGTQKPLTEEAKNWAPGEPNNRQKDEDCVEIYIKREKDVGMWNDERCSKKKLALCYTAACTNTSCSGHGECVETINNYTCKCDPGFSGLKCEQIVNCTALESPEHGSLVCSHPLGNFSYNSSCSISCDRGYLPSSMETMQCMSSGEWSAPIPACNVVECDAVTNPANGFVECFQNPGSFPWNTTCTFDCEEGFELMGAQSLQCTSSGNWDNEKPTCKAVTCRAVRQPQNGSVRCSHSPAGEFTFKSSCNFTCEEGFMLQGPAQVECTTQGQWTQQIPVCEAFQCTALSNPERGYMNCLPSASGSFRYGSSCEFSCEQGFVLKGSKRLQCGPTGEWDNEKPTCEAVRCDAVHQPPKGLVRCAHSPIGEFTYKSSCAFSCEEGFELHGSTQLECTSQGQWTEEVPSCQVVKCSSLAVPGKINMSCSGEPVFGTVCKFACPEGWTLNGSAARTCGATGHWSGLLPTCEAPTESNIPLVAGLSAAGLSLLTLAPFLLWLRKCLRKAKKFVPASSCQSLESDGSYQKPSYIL
Sequence of Tumor necrosis factor (Homo sapiens) (P01375 whole entry, looked up): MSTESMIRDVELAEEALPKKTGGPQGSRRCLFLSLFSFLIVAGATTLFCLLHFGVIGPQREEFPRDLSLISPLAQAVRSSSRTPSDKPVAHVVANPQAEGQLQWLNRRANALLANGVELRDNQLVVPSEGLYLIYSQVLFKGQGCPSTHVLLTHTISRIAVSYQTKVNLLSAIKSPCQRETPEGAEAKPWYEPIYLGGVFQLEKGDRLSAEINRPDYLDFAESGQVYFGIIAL
Sequence of human CYP2D6, CYP2D6 (gene 1565) (P10635 whole entry, looked up): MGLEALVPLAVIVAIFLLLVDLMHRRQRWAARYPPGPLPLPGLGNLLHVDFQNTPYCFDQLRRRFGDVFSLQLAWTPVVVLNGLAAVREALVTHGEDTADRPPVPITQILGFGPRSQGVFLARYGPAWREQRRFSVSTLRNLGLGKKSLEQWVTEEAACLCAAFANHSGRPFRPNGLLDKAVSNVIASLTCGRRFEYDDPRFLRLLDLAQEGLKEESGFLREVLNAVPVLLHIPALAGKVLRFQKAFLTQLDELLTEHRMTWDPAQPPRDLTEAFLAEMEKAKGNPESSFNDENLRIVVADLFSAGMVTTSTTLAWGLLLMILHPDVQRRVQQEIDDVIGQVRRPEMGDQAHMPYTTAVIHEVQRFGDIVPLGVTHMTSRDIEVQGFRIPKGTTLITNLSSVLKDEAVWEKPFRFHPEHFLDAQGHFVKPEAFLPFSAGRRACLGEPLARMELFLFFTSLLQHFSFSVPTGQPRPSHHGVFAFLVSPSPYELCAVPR
Sequence of human CYP1A1, CYP1A1 (gene 1543) (P04798 whole entry, looked up): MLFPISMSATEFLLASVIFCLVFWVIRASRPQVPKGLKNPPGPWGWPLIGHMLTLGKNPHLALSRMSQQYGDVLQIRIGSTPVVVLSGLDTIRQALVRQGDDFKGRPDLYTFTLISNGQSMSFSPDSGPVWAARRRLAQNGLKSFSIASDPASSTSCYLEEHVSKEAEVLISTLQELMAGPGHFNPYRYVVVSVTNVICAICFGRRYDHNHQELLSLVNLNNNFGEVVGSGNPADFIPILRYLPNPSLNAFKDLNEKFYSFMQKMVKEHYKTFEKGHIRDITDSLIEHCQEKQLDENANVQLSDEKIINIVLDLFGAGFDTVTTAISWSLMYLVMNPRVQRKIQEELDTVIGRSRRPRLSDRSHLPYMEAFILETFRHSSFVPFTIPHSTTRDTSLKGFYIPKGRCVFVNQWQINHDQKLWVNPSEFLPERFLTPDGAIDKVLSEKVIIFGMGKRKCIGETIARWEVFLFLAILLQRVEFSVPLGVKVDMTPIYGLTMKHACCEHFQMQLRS

`Cc1c(-c2cccnc2)c2ccccc2n1CCCCC(=O)O`: the outcome was “inactive” in experiment [1]; “inactive” in experiment [2]; “inactive” in experiment [3]; “inactive” in experiment [4]; “inactive” with CD40, CD40 (gene 958); “inactive” with CD69, CD69 (gene 969). The result in [5], in experiment [6], in [7], in experiment [8] and in experiment [10] was inactive. Also, the AC50 is 20 µM (active) in [9], 4.39 µM (active) in experiment [11] and 13.9 µM (active) in experiment [12].
With `O=C(OC[C@H]1O[C@@H](OC(=O)c2cc(O)c(O)c(OC(=O)c3cc(O)c(O)c(O)c3)c2)[C@H](OC(=O)c2cc(O)c(O)c(OC(=O)c3cc(O)c(O)c(O)c3)c2)[C@@H](OC(=O)c2cc(O)c(O)c(OC(=O)c3cc(O)c(O)c(O)c3)c2)[C@@H]1OC(=O)c1cc(O)c(O)c(OC(=O)c2cc(O)c(O)c(O)c2)c1)c1cc(O)c(O)c(OC(=O)c2cc(O)c(O)c(O)c2)c1`, the outcome in experiment [1], in experiment [3], in experiment [13] and in experiment [7] was inactive. In addition, the AC50 in experiment [4] was 6.1 µM (active); in the experiment with CD38, CD38 (gene 952), 9.88 µM (active); with CD40, CD40 (gene 958), 8.21 µM (active); with CD69, CD69 (gene 969), 6.1 µM (active); in experiment [5], 6.1 µM (active); in [6], 6.1 µM (active). Moreover, the AC50 in experiment [8] was 10.2 µM (active); in experiment [9], 6.18 µM (active); in [10] it was 9.72 µM (active); in [12], 2.01 µM (active).
`COC(=O)c1c(Cl)c(Cl)c(C(=O)OC)c(Cl)c1Cl`: the AC50 was 20 µM (active) in [1]; 20 µM (active) with CD40, CD40 (gene 958); 8.47 µM (active) in experiment [12]. Besides, the outcome was “inactive” in experiment [2]; “inactive” in [3]; “inactive” in experiment [4]; “inactive” with CD69, CD69 (gene 969); “inactive” in [5]; “inactive” in [6]. The outcome in [13], in [7], in [8], in [9] and in experiment [10] was inactive.
Take `COc1ccc(-n2nc(C(F)F)cc2-c2ccc(S(C)=O)cc2)cc1` (stereo not given): the outcome in [1] was “inactive”; in [2], “inactive”; in [4], “inactive”; with CD40, CD40 (gene 958) it was “inactive”; in experiment [7], “inactive”; in experiment [9], “inactive”. Besides, the result in experiment [10] was inactive. In addition, the AC50 in experiment [3] was 2.57 µM (active); with CD69, CD69 (gene 969) it was 2.28 µM (active); in [5], 1.13 µM (active); in experiment [6] it was 1.21 µM (active); in experiment [8], 2.09 µM (active).
Regarding `CC(C)CCCCCCOC(=O)c1ccc(C(=O)OCCCCCCC(C)C)c(C(=O)OCCCCCCC(C)C)c1`, the outcome in [1] was “inactive”; in experiment [2], “inactive”; in [3], “inactive”; in experiment [4], “inactive”; with CD40, CD40 (gene 958) it was “inactive”; with CD69, CD69 (gene 969), “inactive”. Besides, the outcome in experiment [5], in experiment [6], in [13], in experiment [7], in [8] and in experiment [9] was inactive. Moreover, the outcome in experiment [10] was inactive.
`CC(C)c1cccc(C(C)C)c1N1C(=O)c2ccc(O)cc2C1=O`: the AC50 is 9.36 µM (active) in experiment [1]; 10.1 µM (active) in [4]; 18.9 µM (active) with CD40, CD40 (gene 958); 19.1 µM (active) with CD69, CD69 (gene 969); 37.1 µM (active) in experiment [5]; 30.9 µM (active) in [6]. Further, the AC50 in experiment [9] is 20 µM (active); in [10] it was 19.3 µM (active). The outcome in [2], in [3], in [7], in experiment [8] and in experiment [14] was inactive.

The values above are taken from PubChem BioAssay (EPA / NIEHS).
